Bioassay records from PubChem BioAssay.
The sample as a whole holds a higher share of hits than the screen did.
Tb PYK inh = qHTS of Trypanosoma Brucei Inhibitors. TbPYK enzyme, Kinase-Glo Plus ATP luminescence, 45 min. Potency, µM (series often up to 76.8 µM), usual class: inhibitors. actives 0.12% (n = 410,000). AID 624173, 2012; also: nearly all actives have a fitted effect of over 50% in size
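Screened from lowest to highest concentration, compounds were pinned into TbPYK/substrate mixtures, and ADP (130 uM final) was added. Plates sat at room temperature for 45 min prior to Kinase-Glo Plus detection by luminescence.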
LmPK inh = qHTS Assay for Inhibitors of Leishmania Mexicana Pyruvate Kinase (LmPK); Potency, µM (top dose mostly 57.5 µM), most hits filed as inhibitors; purified LmPK, Kinase-Glo ATP luminescence, 1 h; AID 1721, 2009; Q27686; actives 0.37% (n = 290,000)
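Pyruvate kinase activity monitored as ATP production (luciferase luminescence). Conditions: 0.1 nM enzyme, 0.5 mM PEP, 0.1 mM ADP, 1 h, RT; normalized against uninhibited and no-enzyme wells.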
Shiga toxin inh = A qHTS for Small Molecule Inhibitors of Shiga Toxin; actives 9.2% (n = 290,000); inhibition, % at 38.7 µM; AID 2315, 2010; Vero cells, Shiga toxin protein synthesis inhibition reporter; in the data active = inhibition mostly above about 28%, no sharp cut-off; inactive = mostly below about 43%
Giardia FBPA inh-1 = qHTS Assay for Inhibitors of Fructose-1,6-bisphosphate Aldolase from Giardia Lamblia. A8B2U2. purified Giardia FBPA. Potency, µM (series often up to 59.6 µM), actives largely listed as inhibitors. actives 0.71% (n = 290,000); also: nearly all actives have a fitted effect of over 55% in size
Target sequence (A8B2U2 whole entry, looked up): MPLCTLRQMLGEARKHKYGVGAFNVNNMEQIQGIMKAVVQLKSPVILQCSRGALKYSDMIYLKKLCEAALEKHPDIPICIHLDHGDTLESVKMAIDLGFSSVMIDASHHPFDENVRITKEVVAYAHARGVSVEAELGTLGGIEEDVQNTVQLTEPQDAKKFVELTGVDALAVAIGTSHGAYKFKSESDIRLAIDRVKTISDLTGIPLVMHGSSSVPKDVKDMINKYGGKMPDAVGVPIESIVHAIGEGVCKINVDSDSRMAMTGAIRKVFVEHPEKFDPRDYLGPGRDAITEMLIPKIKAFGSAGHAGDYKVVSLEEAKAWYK
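Giardia FBPA (40 nM reagent) was preincubated 10 min at RT with compound (up to 57.5 uM final), then substrate plus GAPDH/TPI/NAD/arsenate coupling system with diaphorase/resazurin was added; resorufin fluorescence (525/598 nm) was read after 20 min.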
RE007 growth inh = qHTS Assay for Inhibitors of the HIV-1 protein Vpr | S. pombe RE007 Vpr strain, BacTiter-Glo ATP luminescence, 24 h | Potency, µM (doses to about 92.2 µM), usual class: inhibitors | actives 0.21% (n = 360,000) | AID 651644, 2012; active = well fitted falling curve with a large enough effect; inconclusive = small, poorly fitted or top-dose-only effect; inactive = no such curve, though single readings can be large or run the other way; also: nearly all actives have a fitted effect of over 50% in size
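Fission yeast strain RE007, carrying one chromosomally integrated HIV-1 vpr copy, was seeded at OD 0.01 in PMG+AL medium with 23 nL pinned compound. After 24 h at 30 °C and 99% humidity, viability was read by BacTiter-Glo luminescence.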
CHX counter-1 = Cycloheximide Counterscreen for Small Molecule Inhibitors of Shiga Toxin; AID 2314, 2010; max response, %; actives 12% (n = 300,000); cell reporter, cycloheximide protein synthesis inhibition counterscreen; in the data active = max response mostly above about 13%, no sharp cut-off; inactive = mostly below about 14%; also: read at 38.3 µM for the half of the compounds with a filed dose
CHX counter-2 = Cycloheximide Counterscreen for Small Molecule Inhibitors of Shiga Toxin (Confirmatory) | shares compounds with Shiga toxin inh | Cycloheximide counterscreen, protein synthesis reporter, Shiga toxin assay | Potency, µM (top dose mostly 38.3 µM), hits mostly activators | actives 3% (n = 510) | AID 2318, 2010; calls by dose curve
Giardia growth = qHTS Assay for Inhibitors of Fructose-1,6-bisphosphate Aldolase from Giardia Lamblia: Giardia lamblia growth inhibition. shares compounds with Giardia FBPA inh-1. Giardia lamblia trophozoite growth inhibition. Potency, µM (series often up to 57.5 µM), usual class: inhibitors. actives 5% (n = 1,500). AID 2785, 2010;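 also: trophozoites exposed to compound for 48 h at 37 °C; nearly all actives have a fitted effect of over 70% in size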
Mammalian tox = qHTS Assay for Inhibitors of Fructose-1,6-bisphosphate Aldolase from Giardia Lamblia: Mammalian cellular toxicity; shares compounds with Giardia FBPA inh-1; mammalian cell viability counter-screen, qHTS; Potency, µM (series often up to 57.5 µM), most hits filed as inhibitors; actives 4% (n = 1,500); AID 2786, 2010;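 also: Chinese hamster ovary cells used as mammalian cytotoxicity surrogate; viability measured as cellular ATP by luminescence; compound exposure lasted 48 h before reading; nearly all actives have a fitted effect of over 60% in size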
Giardia FBPA inh-2 = qHTS Assay for Inhibitors of Fructose-1,6-bisphosphate Aldolase from Giardia Lamblia: Primary screen confirmation | shares compounds with Giardia FBPA inh-1 | Potency, µM (series often up to 57.5 µM), actives largely listed as inhibitors | AID 2787, 2010 | actives 5% (n = 1,500) | purified Giardia aldolase enzyme activity, qHTS; also: nearly all actives have a fitted effect of over 45% in size
Rabbit FBPA inh = qHTS Assay for Inhibitors of Fructose-1,6-bisphosphate Aldolase from Giardia Lamblia: Rabbit FBPA Selectivity. shares compounds with Giardia FBPA inh-1. Rabbit muscle FBPA enzyme inhibition, selectivity counter-screen. Potency, µM (doses to about 57.5 µM), actives largely listed as inhibitors. actives 4% (n = 1,500). AID 2794, 2010; also: nearly all actives have a fitted effect of over 60% in size
Target sequence (P00883 whole entry, looked up): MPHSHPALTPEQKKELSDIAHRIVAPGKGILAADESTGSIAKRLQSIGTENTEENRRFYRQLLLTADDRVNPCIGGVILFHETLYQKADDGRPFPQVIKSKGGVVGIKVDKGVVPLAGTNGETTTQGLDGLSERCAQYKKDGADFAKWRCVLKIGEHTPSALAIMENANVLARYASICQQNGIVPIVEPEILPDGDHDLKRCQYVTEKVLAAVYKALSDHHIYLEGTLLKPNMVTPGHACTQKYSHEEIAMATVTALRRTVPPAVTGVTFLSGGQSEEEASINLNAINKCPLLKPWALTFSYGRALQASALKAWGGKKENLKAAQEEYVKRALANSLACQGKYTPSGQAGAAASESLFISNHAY
GAPDH counter = qHTS Assay for Inhibitors of Fructose-1,6-bisphosphate Aldolase from Giardia Lamblia: Coupling assay counterscreen confirmation. shares compounds with Giardia FBPA inh-1. GAPDH coupling enzyme counterscreen, biochemical, qHTS. Potency, µM (doses to about 57.5 µM), usual class: inhibitors. actives 6% (n = 1,500). AID 2795, 2010; also: nearly all actives have a fitted effect of over 55% in size
Numbers stand for hits; – = inactive; ? = inconclusive; · = no result shown; ! = a repeat was not active; [ ] = dose if it differs, or a comment. Unless noted, calls follow the shape of the dose curve; as a rule, active = well fitted curve in the direction sought with a large enough effect; inconclusive = small, poorly fitted or top-dose-only effect, or another doubt; inactive = no such curve, though single readings can be large; an effect the other way counts as inactive or inconclusive.

SMILES	Tb PYK inh	LmPK inh	Shiga toxin inh	Giardia FBPA inh-1	RE007 growth inh	CHX counter-1	CHX counter-2	others
Cc1cc(NC(=O)c2cc(F)c(F)cc2Cl)no1	–	–	34.5	–	–	–	–
COc1cccc(C2=Nn3c(nnc3-c3ccc(OC)cc3OC)SC2)c1	·	·	–	–	·	–	·
Cc1cc(=O)cc(C)n1-c1ccccc1N	–	–	–	–	–	–	·
Cc1ccc(NC(=O)C(C)N=C2NS(=O)(=O)c3ccccc32)cc1 (configuration not stated)	–	–	35	–	–	–	–
Cc1ccc(Cl)cc1NC(=O)COC(=O)c1ccc(COc2ccc3c(C)cc(=O)oc3c2)cc1	·	–	39	–	·	–	–
CNC(=O)CSc1nnc(-c2cc(C)cc(C)c2)o1	–	–	26.9	–	–	–	–
Cc1ccc(NC(=S)c2nc3ccccc3s2)cc1	–	–	72.5	·	–	–	0.711µM
N#Cc1ccc(N=c2ssnc2Cl)cc1	14µM	–	28	16µM	35µM!	–	–	Giardia growth=–;Mammalian tox=–;Giardia FBPA inh-2=–;Rabbit FBPA inh=40µM;GAPDH counter=–
CC(C)c1ccc(C2=CC(c3ccc(C(C)C)cc3)n3nnnc3N2)cc1 (configuration not stated)	–	·	·	·	·	·	·
CCOC(=O)C1CCCN(C(=O)c2cc(Nc3ccc(OC)c(OC)c3)nc3ccccc23)C1 (configuration not stated)	–	–	37.9	–	–	–	–
Cc1cccc(OCCSCc2nc3ccccc3[nH]2)c1	–	–	–	·	–	–	·
C[C@H](NC(=O)NCc1cccs1)C(=O)O	–	–	–	–	–	–	·
CCOC(=O)CSC1=C(C#N)C(C)C2=C(CCCC2=O)N1 (configuration not stated)	–	–	–	16µM	–	–	·	Giardia growth=–[10.4 µM];Mammalian tox=–;Giardia FBPA inh-2=–;Rabbit FBPA inh=–;GAPDH counter=–
CCOc1ccc2nc(SCC(=O)NC3CCCCC3)[nH]c2c1	–	–	44	–	–	–	–
CCN(CC)C(=O)CCCc1c[nH]c2ccccc12	–	–	52.2	–	–	–	–
O=C(COc1ncnc2ccccc12)NCCC1=CCCCC1	–	–	40.6	–	–	–	–
COc1ccc(OC)c(N)c1	?	–	–	?	–	–	·
O=C(NCCCO)/C(=C\c1ccco1)NC(=O)c1ccco1	–	–	38	–	–	–	–
S=c1nccc(-c2ccc(Cl)cc2)[nH]1	–	–	–	–	–	–	·
CCCCC(=O)Nc1ccc(NC(=O)C2CC2)nc1	–	–	41	–	–	–	–
O=C(Nc1nc(N2C(=O)c3ccccc3C2=O)n(-c2ccccc2)n1)c1ccccc1	–	–	35	–	–	–	–
O=c1c2ccccc2c2ccccc2c(=O)n1Nc1ccccc1	–	·	·	·	–	·	·
COc1ccc(C(=O)O)cc1S(=O)(=O)NC(C)C	–	–	–	–	–	–	·
CCOc1ccc(/C(CCC(=O)O)=N/NC(=S)NC(C)C)cc1	–	–	–	16µM	–	–	·	Giardia growth=–;Mammalian tox=–;Giardia FBPA inh-2=–;Rabbit FBPA inh=–;GAPDH counter=–
CC(=O)c1ccc(NC(=O)C2C3C=CC(O3)C2C(=O)O)cc1 (configuration not stated)	–	–	–	–	–	–	·
SMILES	Tb PYK inh	LmPK inh	Shiga toxin inh	Giardia FBPA inh-1	RE007 growth inh	CHX counter-1	CHX counter-2	others
O=C(O)C1C2CCC(O2)C1C(=O)Nc1ccc(F)c(Cl)c1 (configuration not stated)	–	–	–	–	–	–	·
N#Cc1cc2cc3c(cc2nc1N1CCCCC1)OCCO3	–	–	–	6.3µM	–	22	·	Giardia growth=56µM;Mammalian tox=–;Giardia FBPA inh-2=–;Rabbit FBPA inh=–;GAPDH counter=–
O=C(CC(c1ccccc1)c1cc(Cl)ccc1O)N1CCCC1 (configuration not stated)	–	–	56.7	–	–	–	–
Cc1ccccc1OCCCN1C(=O)C(=O)c2cccc(C)c21	–	–	28	–	?	–	–
O=C(Nc1ccccc1)N1CCCC2(CCN(C(=O)c3csnn3)CC2)C1	–	·	·	–	·	·	·
CCc1cnc2c(c1SCCC(C)C)c(=O)n(C)c(=O)n2C	–	·	·	·	·	·	·
COc1cc(CN2CCN(CC#Cc3ccccc3)CC2CCO)cc(OC)c1 (configuration not stated)	–	–	20	–	–	–	–
Cc1cc(C)c2nc(-c3ccccn3)cc(C(=O)NCc3ccco3)c2c1	–	–	10.2	–	–	–	?
COCCCNC(=O)NC(=O)c1ccccc1	–	–	18.3	–	–	–	–
Cc1ccc2c(=O)cc(C(=O)Nc3c(C(=O)c4ccccc4)oc4ccccc34)oc2c1C	–	·	·	·	·	·	·
COc1ccc(-c2cn3cccnc3n2)cc1NC(=O)C(C)C	·	–	–	–	·	–	·
CCN(CC)C(=O)c1sc2c(c1C)c(=O)n(Cc1ccccc1)c(=O)n2Cc1ccccc1C	–	·	·	·	·	·	·
CCN(CC(=O)Nc1c(F)cccc1F)C(=O)CCCc1c[nH]c2ccccc12	–	–	–	–	–	–	·
COc1ccc(C2=NOC(C(=O)NC(C)C)C2)cc1 (configuration not stated)	–	–	26	–	–	–	–
CC(=O)Nc1c(C(=O)N2CCCCCC2)cnn1-c1ccccc1	–	–	–	–	–	–	·
